The source of these data is PubChem BioAssay (NCI).

The panel holds about 79,000 compounds, 15% with a hit somewhere; the sample as a whole holds those more often. A number with no mark means an inactive call. Calls of active or inactive are those of the source. Cut-off read from the data, not from the text of the source: active = growth inhibition above about 70%; inactive = the rest.

A short description of experiment [1]: NCI Yeast Anticancer Drug Screen. Data for the rad50 strain (AID 155).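 Note: 0% = growth of vehicle-only cultures of the same strain.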 Particulars: S. cerevisiae rad50 strain growth inhibition, active compounds read high. The gist of the method: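 DNA repair mutant yeast, compound exposure, growth read-out; inhibition is taken relative to vehicle.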
The nature of experiment [2]: NCI Yeast Anticancer Drug Screen. Data for the mec2-1 strain (AID 157). As to conditions: S. cerevisiae mec2-1 strain, active compounds read high. The essentials:
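Readout is yeast growth inhibition, normalised to vehicle-treated controls, in the mec2-1 strain exposed to compound.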

Experiment [3] can be described thus: NCI Yeast Anticancer Drug Screen. Data for the sgs1 mgt1 strain (AID 161).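 Note: 0% = growth of cultures given vehicle only.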 As to conditions: S. cerevisiae sgs1 mgt1 strain, active compounds read high. The gist of the method:
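Growth of a repair-deficient yeast mutant was monitored after compound treatment and expressed as inhibition relative to vehicle-treated cultures.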

Experiment [4] in a line: NCI Yeast Anticancer Drug Screen. Data for the cln2 rad14 strain (AID 165).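 Note: 0% = growth equal to vehicle treated cultures.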 Particulars: S. cerevisiae cln2 rad14 strain, active compounds read high. The gist of the method:
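Relative to vehicle controls, growth inhibition of compound-treated cln2 rad14 yeast was recorded.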

Experiment [5] can be described thus: NCI Yeast Anticancer Drug Screen. Data for the bub3 strain (AID 167). Particulars: S. cerevisiae bub3 mutant strain, active compounds read high. The gist of the method: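 In this screen, a yeast mutant lacking normal mitotic checkpoint function is challenged with compound. Relative growth versus vehicle gives the inhibition value.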
Experiment [6] is described as follows: NCI Yeast Anticancer Drug Screen. Data for the mlh1 rad18 strain (AID 175). As to conditions: S. cerevisiae mlh1 rad18 strain growth inhibition, active compounds read high. The essentials: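 Test agents were incubated with a yeast strain of defined genotype (DNA damage repair defect). Inhibition of growth was derived by comparison with vehicle-exposed cultures.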

Setting [7] is: at 5.0 µM (retest, dose inferred, filed as 0.5).
Setting [8] is: at 50.0 µM (retest, dose inferred, filed as 5.0).

For the compound `CCCOC(=O)c1nc(N(CC2CCCCC2)C(=O)NC)sc1/N=C/c1ccccc1`, the growth inhibition is 67% in experiment [1] (setting [7]); 86% (active) in experiment [1] (setting [8]); 5.15% in experiment [1] (at 50.0 µM); 62% in experiment [2] (setting [7]); 90% (active) in experiment [2] (setting [8]); -18.9% in experiment [2] (at 50.0 µM). Also, the growth inhibition in experiment [3] (setting [7]) is 45%; in experiment [3] (setting [8]) it was 91% (active); in experiment [3] (at 50.0 µM) it was 4.25%; in experiment [4] (setting [7]), 68%; in experiment [4] (setting [8]), 88% (active); in experiment [4] (at 50.0 µM) it was 37.9%. Further, the growth inhibition in experiment [5] (setting [7]) was 77% (active); in experiment [5] (setting [8]), 92% (active); in experiment [5] (at 50.0 µM), 10.8%; in experiment [6] (setting [7]), 73% (active); in experiment [6] (setting [8]), 92% (active); in experiment [6] (at 50.0 µM), -10.2%.

For the compound `CN=C(N)N/N=C(\C)c1ccc2c(c1)Cc1ccccc1-2`, the growth inhibition in experiment [1] (setting [7]) is 32%; in experiment [1] (setting [8]) it was 98% (active); in experiment [1] (at 50.0 µM), 77.5% (active); in experiment [2] (setting [7]) it was 19%; in experiment [2] (setting [8]), 99% (active); in experiment [2] (at 50.0 µM), 59.9%. Moreover, the growth inhibition was 51% in experiment [3] (setting [7]); 96% (active) in experiment [3] (setting [8]); 84.2% (active) in experiment [3] (at 50.0 µM); 42% in experiment [4] (setting [7]); 86% (active) in experiment [4] (setting [8]); 52.8% in experiment [4] (at 50.0 µM). The growth inhibition in experiment [5] (setting [7]) is 48%; in experiment [5] (setting [8]), 95% (active); in experiment [5] (at 50.0 µM), 81.5% (active); in experiment [6] (setting [7]), 26%; in experiment [6] (setting [8]), 96% (active); in experiment [6] (at 50.0 µM), 92.7% (active).

`Nc1ccc(-c2ccc(N)c(S(=O)(=O)O)c2)cc1S(=O)(=O)O`: the growth inhibition was 4% in experiment [1] (setting [7]); 2% in experiment [1] (setting [8]); -11.9% in experiment [1] (at 50.0 µM); 4% in experiment [2] (setting [7]); 12% in experiment [2] (setting [8]); -9% in experiment [2] (at 50.0 µM). Moreover, the growth inhibition in experiment [3] (setting [7]) is 5%; in experiment [3] (setting [8]), 3%; in experiment [3] (at 50.0 µM) it was 7.85%; in experiment [4] (setting [7]), 9%; in experiment [4] (setting [8]) it was 24%; in experiment [4] (at 50.0 µM), 49%. Besides, the growth inhibition in experiment [5] (setting [7]) is 6%; in experiment [5] (setting [8]) it was 15%; in experiment [5] (at 50.0 µM) it was 33.2%; in experiment [6] (setting [7]), 13%; in experiment [6] (setting [8]), 6%; in experiment [6] (at 50.0 µM), -21.8%.

In the case of `CCOC(=O)C1(C)CCCC1N` (stereo not drawn), the growth inhibition in experiment [1] (setting [7]) was -1%; in experiment [1] (setting [8]), 52%; in experiment [1] (at 50.0 µM), -37.3%; in experiment [2] (setting [7]), 2%; in experiment [2] (setting [8]) it was 93% (active); in experiment [2] (at 50.0 µM) it was -35%. In addition, the growth inhibition in experiment [3] (setting [7]) is -4%; in experiment [3] (setting [8]), 42%; in experiment [3] (at 50.0 µM) it was -17.6%; in experiment [4] (setting [7]), 21%; in experiment [4] (setting [8]) it was 94% (active); in experiment [4] (at 50.0 µM) it was 53.1%. In addition, the growth inhibition is 14% in experiment [5] (setting [7]); 98% (active) in experiment [5] (setting [8]); -5.45% in experiment [5] (at 50.0 µM); 14% in experiment [6] (setting [7]); 82% (active) in experiment [6] (setting [8]); 15.7% in experiment [6] (at 50.0 µM).

In the case of `CCOc1ccc(C(CN2CCOCC2)C(C)=O)cc1OC` (stereo not drawn), the growth inhibition was -3% in experiment [1] (setting [7]); 30% in experiment [1] (setting [8]); 72.5% (active) in experiment [1] (at 50.0 µM); -27% in experiment [2] (setting [7]); 68% in experiment [2] (setting [8]); 77.7% (active) in experiment [2] (at 50.0 µM). The growth inhibition is -4% in experiment [3] (setting [7]); 30% in experiment [3] (setting [8]); 74.7% (active) in experiment [3] (at 50.0 µM); 0% in experiment [4] (setting [7]); 28% in experiment [4] (setting [8]); 45.4% in experiment [4] (at 50.0 µM). Further, the growth inhibition in experiment [5] (setting [7]) is -8%; in experiment [5] (setting [8]), 81% (active); in experiment [5] (at 50.0 µM) it was 78.7% (active); in experiment [6] (setting [7]), -18%; in experiment [6] (setting [8]), 86% (active); in experiment [6] (at 50.0 µM) it was 63.8%.

On to `CN(C)c1ccc(/C=C/c2sc3ccc4ccccc4c3[n+]2C)cc1`, for which the growth inhibition in experiment [1] (setting [7]) was 97% (active); in experiment [1] (setting [8]), 96% (active); in experiment [1] (at 50.0 µM) it was 89.1% (active); in experiment [2] (setting [7]), 99% (active); in experiment [2] (setting [8]) it was 98% (active); in experiment [2] (at 50.0 µM) it was 89.7% (active). In addition, the growth inhibition is 100% (active) in experiment [3] (setting [7]); 98% (active) in experiment [3] (setting [8]); 90.2% (active) in experiment [3] (at 50.0 µM); 99% (active) in experiment [4] (setting [7]); 97% (active) in experiment [4] (setting [8]); 89.5% (active) in experiment [4] (at 50.0 µM). Moreover, the growth inhibition in experiment [5] (setting [7]) is 99% (active); in experiment [5] (setting [8]), 97% (active); in experiment [5] (at 50.0 µM), 89.8% (active); in experiment [6] (setting [7]), 98% (active); in experiment [6] (setting [8]), 97% (active); in experiment [6] (at 50.0 µM), 89.2% (active).
